Test results: PubChem BioAssay AID1159580 (chemical genetic matrix, 2015)
About 2,000 (36%) of roughly 5,500 compounds were called active. About 18% were inconclusive and are not listed. Cut-off read from the data, not from the text of the source: active = normalized growth mostly below about 0.91 (no sharp cut-off); inconclusive = no clear call, values can overlap the other calls; inactive = mostly above about 0.92. The list shows a part of the results.

Test: chemical genetic growth profiling, strain panel (AID 1159580);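 note: tested at 20 µM; growth read once vehicle control cultures reached saturation at 30 °C; 1 = growth at the plate median or of vehicle wells; lower values mean less growth of the strain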
Settings: growth OD

Measured: normalized growth

O=C(O)c1ccccc1C(=O)Nc1ccc(S(=O)(=O)Nc2nccs2)cc1
inactive: S. cerevisiae deletion strains, locus YJR066W, strain TOR1, stronger effect = lower value 0.983 | S. cerevisiae deletion strains, locus YJR075W, strain HOC1, stronger effect = lower value 1.02 | S. cerevisiae deletion strains, locus YKL009W, strain mrt4, stronger effect = lower value 1.03 | S. cerevisiae deletion strains, locus YKL068W, stronger effect = lower value 0.987 | S. cerevisiae deletion strains, locus YKL085W, strain MDH1 (second series), stronger effect = lower value 0.984 | S. cerevisiae deletion strains, locus YKL085W, strain MDH1, stronger effect = lower value 0.984 | S. cerevisiae deletion strains, locus YKL160W, strain elf1, stronger effect = lower value 0.972 | S. cerevisiae deletion strains, locus YKL190W, strain CNB1, stronger effect = lower value 1 | S. cerevisiae deletion strains, locus YKR001C, strain vps1, stronger effect = lower value 1 | S. cerevisiae deletion strains, locus YKR026C, strain gcn3, stronger effect = lower value 0.981 | S. cerevisiae deletion strains, locus YKR091W, strain srl3, stronger effect = lower value 0.984 | S. cerevisiae deletion strains, locus YLL001W, strain dnm1, stronger effect = lower value 0.966 | S. cerevisiae deletion strains, locus YLL026W, stronger effect = lower value 0.988 | S. cerevisiae deletion strains, locus YLL041C, strain sdh2, stronger effect = lower value 0.969 | S. cerevisiae deletion strains, locus YLR027C, strain aat2, stronger effect = lower value 0.982 | S. cerevisiae deletion strains, locus YLR039C, strain RIC1, stronger effect = lower value 1 | S. cerevisiae deletion strains, locus YLR058C, strain SHM2, stronger effect = lower value 1.01 | S. cerevisiae deletion strains, locus YLR102C, strain apc9, stronger effect = lower value 0.99 | S. cerevisiae deletion strains, locus YLR113W, strain HOG1, stronger effect = lower value 1 | S. cerevisiae deletion strains, locus YLR221C, strain rsa3, stronger effect = lower value 0.95 | S. cerevisiae deletion strains, locus YLR258W, strain gsy2, stronger effect = lower value 0.986 | S. cerevisiae deletion strains, locus YLR262C, strain YPT6 (second series), stronger effect = lower value 1 | S. cerevisiae deletion strains, locus YLR262C, strain YPT6, stronger effect = lower value 1.03 | S. cerevisiae deletion strains, locus YLR268W, strain sec22, stronger effect = lower value 0.998 | S. cerevisiae deletion strains, locus YLR320W, strain mms22, stronger effect = lower value 0.976 | S. cerevisiae deletion strains, locus YLR330W, strain CHS5, stronger effect = lower value 1 | S. cerevisiae deletion strains, locus YLR342W, strain FKS1 (second series), stronger effect = lower value 0.994 | S. cerevisiae deletion strains, locus YLR342W, strain FKS1, stronger effect = lower value 0.99 | S. cerevisiae deletion strains, locus YLR357W, strain rsc2, stronger effect = lower value 0.975 | S. cerevisiae deletion strains, locus YLR370C, strain arc18, stronger effect = lower value 0.959 | S. cerevisiae deletion strains, locus YLR371W, strain rom2, stronger effect = lower value 0.998 | S. cerevisiae deletion strains, locus YLR384C, strain iki3, stronger effect = lower value 0.976 | S. cerevisiae deletion strains, locus YLR418C, strain cdc73, stronger effect = lower value 0.992 | S. cerevisiae deletion strains, locus YML016C, strain PPZ1, stronger effect = lower value 0.995 | S. cerevisiae deletion strains, locus YML032C, strain rad52, stronger effect = lower value 0.994 | S. cerevisiae deletion strains, locus YML120C, strain ndi1, stronger effect = lower value 0.969 | S. cerevisiae deletion strains, locus YML124C, strain tub3, stronger effect = lower value 0.992 | S. cerevisiae deletion strains, locus YMR058W, strain fet3, stronger effect = lower value 0.98 | S. cerevisiae deletion strains, locus YMR078C, strain ctf18, stronger effect = lower value 0.99 | S. cerevisiae deletion strains, locus YMR125W, strain sto1, stronger effect = lower value 0.96 | S. cerevisiae deletion strains, locus YMR129W, stronger effect = lower value 0.989 | S. cerevisiae deletion strains, locus YMR205C, strain PFK2, stronger effect = lower value 0.965 | S. cerevisiae deletion strains, locus YMR223W, strain ubp8, stronger effect = lower value 0.998 | S. cerevisiae deletion strains, locus YMR231W, strain pep5, stronger effect = lower value 0.974 | S. cerevisiae deletion strains, locus YMR307W, strain GAS1, stronger effect = lower value 0.973 | S. cerevisiae deletion strains, locus YNL067W, strain RPL9B, stronger effect = lower value 1.01 | S. cerevisiae deletion strains, locus YNL071W, strain lat1, stronger effect = lower value 0.987 | S. cerevisiae deletion strains, locus YNL128W, strain TEP1, stronger effect = lower value 1.02 | S. cerevisiae deletion strains, locus YNL183C, strain NPR1, stronger effect = lower value 0.975 | S. cerevisiae deletion strains, locus YNL209W, strain ssb2, stronger effect = lower value 0.989 | S. cerevisiae deletion strains, locus YNL233W, strain BNI4, stronger effect = lower value 1.01 | S. cerevisiae deletion strains, locus YNL248C, strain rpa49, stronger effect = lower value 0.97 | S. cerevisiae deletion strains, locus YNL250W, strain rad50, stronger effect = lower value 1 | S. cerevisiae deletion strains, locus YNL271C, strain bni1, stronger effect = lower value 0.982 | S. cerevisiae deletion strains, locus YNL298W, strain CLA4, stronger effect = lower value 0.995 | S. cerevisiae deletion strains, locus YNL307C, strain MCK1, stronger effect = lower value 1 | S. cerevisiae deletion strains, locus YNL322C, strain KRE1 (second series), stronger effect = lower value 0.945 | S. cerevisiae deletion strains, locus YNL322C, strain KRE1, stronger effect = lower value 1.01 | S. cerevisiae deletion strains, locus YNR049C, strain mso1, stronger effect = lower value 0.976 | S. cerevisiae deletion strains, locus YNR052C, strain pop2, stronger effect = lower value 0.994 | S. cerevisiae deletion strains, locus YOL006C, strain TOP1, stronger effect = lower value 1.02 | S. cerevisiae deletion strains, locus YOL012C, strain htz1 0.647 | S. cerevisiae deletion strains, locus YOL147C, strain pex11, stronger effect = lower value 0.987 | S. cerevisiae deletion strains, locus YOR001W, strain rrp6, stronger effect = lower value 0.999 | S. cerevisiae deletion strains, locus YOR061W, strain CKA2, stronger effect = lower value 1 | S. cerevisiae deletion strains, locus YOR069W, strain VPS5, stronger effect = lower value 1 | S. cerevisiae deletion strains, locus YOR070C, strain gyp1, stronger effect = lower value 0.976 | S. cerevisiae deletion strains, locus YOR080W, strain dia2, stronger effect = lower value 0.973 | S. cerevisiae deletion strains, locus YOR083W, strain WHI5, stronger effect = lower value 0.983 | S. cerevisiae deletion strains, locus YOR106W, strain vam3, stronger effect = lower value 0.972 | S. cerevisiae deletion strains, locus YOR136W, strain idh2, stronger effect = lower value 1 | S. cerevisiae deletion strains, locus YOR144C, strain elg1, stronger effect = lower value 0.993 | S. cerevisiae deletion strains, locus YOR184W, strain ser1, stronger effect = lower value 1 | S. cerevisiae deletion strains, locus YOR231W, strain MKK1, stronger effect = lower value 1.04 | S. cerevisiae deletion strains, locus YOR265W, strain rbl2, stronger effect = lower value 0.99 | S. cerevisiae deletion strains, locus YOR270C, strain vph1, stronger effect = lower value 0.983 | S. cerevisiae deletion strains, locus YOR290C, strain snf2, stronger effect = lower value 0.959 | S. cerevisiae deletion strains, locus YOR316C, strain cot1, stronger effect = lower value 1.01 | S. cerevisiae deletion strains, locus YPL051W, strain arl3, stronger effect = lower value 1 | S. cerevisiae deletion strains, locus YPL078C, strain atp4, stronger effect = lower value 0.983 | S. cerevisiae deletion strains, locus YPL106C, strain sse1, stronger effect = lower value 0.936 | S. cerevisiae deletion strains, locus YPL240C, strain hsp82, stronger effect = lower value 0.979 | S. cerevisiae deletion strains, locus YPL241C, strain CIN2, stronger effect = lower value 0.999 | S. cerevisiae deletion strains, locus YPL256C, strain CLN2, stronger effect = lower value 1.02 | S. cerevisiae deletion strains, locus YPR119W, strain clb2, stronger effect = lower value 0.99 | S. cerevisiae deletion strains, locus YPR141C, strain kar3, stronger effect = lower value 0.984 | S. cerevisiae deletion strains, locus YPR163C, strain tif3, stronger effect = lower value 0.993 | S. cerevisiae deletion strains, locus YPR167C, strain met16, stronger effect = lower value 0.997 | S. cerevisiae deletion strains, strain wtn01, stronger effect = lower value 0.995 | S. cerevisiae strains, strain wild type, stronger effect = lower value 1
